For 89 compounds, inhibition results are on record in PubChem BioAssay AID1645857 (Buhrlage Lab, Dana-Farber Cancer Institute and Novartis …, 2021).

Screen size: about 47,000 compounds; about 1,400 (3%) were called active. Rule as the data show it: active = inhibition above about 30%; inactive = the rest. What follows is part of a selection rich in actives, with near analogues and random picks from the rest.

Ubiquitin carboxyl-terminal hydrolase 28 (Homo sapiens), sequence (Q96RU2 whole entry, looked up): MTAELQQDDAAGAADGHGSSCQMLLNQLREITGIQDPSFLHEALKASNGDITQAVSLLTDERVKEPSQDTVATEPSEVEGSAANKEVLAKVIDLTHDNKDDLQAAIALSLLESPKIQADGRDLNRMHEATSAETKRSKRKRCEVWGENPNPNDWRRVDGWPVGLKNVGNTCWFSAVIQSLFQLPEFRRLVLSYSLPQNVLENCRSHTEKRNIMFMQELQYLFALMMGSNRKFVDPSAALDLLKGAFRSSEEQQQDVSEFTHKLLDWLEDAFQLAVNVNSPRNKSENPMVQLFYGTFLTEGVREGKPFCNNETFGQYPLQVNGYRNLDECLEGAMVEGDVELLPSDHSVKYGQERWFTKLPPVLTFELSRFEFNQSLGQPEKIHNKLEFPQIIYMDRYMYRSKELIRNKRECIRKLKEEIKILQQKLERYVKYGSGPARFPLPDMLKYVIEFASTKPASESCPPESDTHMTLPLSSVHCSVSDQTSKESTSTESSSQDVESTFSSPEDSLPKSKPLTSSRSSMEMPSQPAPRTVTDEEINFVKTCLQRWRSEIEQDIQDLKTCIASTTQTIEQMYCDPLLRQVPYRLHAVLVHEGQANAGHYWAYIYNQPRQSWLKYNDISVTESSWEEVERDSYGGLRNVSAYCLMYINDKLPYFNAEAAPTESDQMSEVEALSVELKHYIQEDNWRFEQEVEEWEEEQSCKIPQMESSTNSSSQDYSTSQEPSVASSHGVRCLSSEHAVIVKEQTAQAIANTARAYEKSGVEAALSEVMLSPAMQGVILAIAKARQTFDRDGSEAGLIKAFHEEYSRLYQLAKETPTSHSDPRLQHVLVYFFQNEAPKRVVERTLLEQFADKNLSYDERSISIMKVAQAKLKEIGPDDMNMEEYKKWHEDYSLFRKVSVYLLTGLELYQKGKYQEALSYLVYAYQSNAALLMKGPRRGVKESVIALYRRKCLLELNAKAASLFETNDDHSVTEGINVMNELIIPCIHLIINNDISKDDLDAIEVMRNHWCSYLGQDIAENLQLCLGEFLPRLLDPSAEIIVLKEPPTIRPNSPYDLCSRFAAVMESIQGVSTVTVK

This test has as its target Ubiquitin carboxyl-terminal hydrolase 28 (Homo sapiens) (UniProt Q96RU2). Description: inhibitors of human USP28 deubiquitinase (AID 1645857). Conditions: purified USP28, Ub-rhodamine cleavage fluorescence, 30 min; at 25 µM; active compounds read high.
The term inhibition denotes the change of the read-out against control, counted positive when it falls. Regarding `COc1cc(N2CC[C@@H]3[C@@H](CO[C@H]3CNC(=O)C3CC3)C2)ncn1`, the inhibition was 5.25% (inactive).
In the case of `COCCn1ccc(-c2cc(C(=O)N3CCCN(C)CC3)c3ccccn23)n1`, the inhibition was -61% (inactive).
For the compound `CCC(Oc1ccccc1)C(=O)NCc1ccc2c(c1)OCO2` (centres undefined), the inhibition was 6.67% (inactive).
The same measure for `N#Cc1ccccc1Cn1c(=O)n(CCCC(=O)NCc2ccc(F)cc2)c(=O)c2ccccc21`: 8.1% (inactive); for `c1coc(CNc2nc(Nc3cccc4ccccc34)nc3ccccc23)c1`: 43.7% (active); for `Cc1cc(-c2ncc(C)[nH]2)nc(C2CCCCN2C(=O)c2ccccc2)n1` (centres undefined): 5.54% (inactive).
Take `Cc1cccc(NC(=O)c2ccc(N3CCC(C)CC3)c([N+](=O)[O-])c2)c1C`: the inhibition is -2.68% (inactive).
`CN1CC(=O)N(C2CCCNC2)Cc2c(NC3CCc4ccccc43)ncnc21` (centres undefined): the inhibition is 90.6% (active).
`Fc1ccc(CN=C2C(c3ccc4c(c3)OCCO4)=Nc3ncnn32)cc1`: the inhibition is 9.04% (inactive).
On to `CC(=O)C(CC(=O)N1CCCC1)C(=O)Nc1ccc(Cl)cc1` (centres undefined), for which the inhibition is 8.14% (inactive).
As for `O=C(Nc1ccc2c(c1)OCO2)N1CCCCCC1`, the inhibition is -1.57% (inactive).
Turning to `O=C(COC(=O)C1CCN(S(=O)(=O)c2c(Cl)cccc2Cl)CC1)Nc1ccc2c(c1)CCC2`, the inhibition is 15.4% (inactive).
With `Cc1ccc(NC(=O)C2CCN(S(=O)(=O)c3cnc[nH]3)CC2)cc1Cl`, the inhibition is 39% (active).
Turning to `COc1cccc(NC(=O)C(C#N)C(=O)C2CC2c2cccc(C)c2)c1` (centres undefined), the inhibition is 26.5% (inactive).
In the case of `Cc1cc(C)c(NC(=O)CCN2C(=O)c3cccnc3Sc3ccccc32)c(C)c1`, the inhibition is 32.4% (active).
Consider `O=C(NCc1cccnc1)C1CCN(c2cnc(N3CCCCCC3)nc2)CC1`, for which the inhibition was 60.9% (active).
For `CC(=O)c1ccc(N2CCN(CC(=O)c3c(N)n(Cc4ccccc4)c(=O)n(C)c3=O)CC2)cc1`, the inhibition is -11.8% (inactive).
As for `Oc1cccc2nc3c(O)cccc3nc12`, the inhibition was 61.8% (active).
`CC(C)(C)c1ccc(/C=C/C(=O)NCCCn2ccnc2)cc1`: the inhibition was -4.88% (inactive).
Consider `CCOc1ccc(NC(=S)Nc2ccc(Cc3ccncc3)cc2)cc1`, for which the inhibition is 36.8% (active).
On to `CCc1ccc(NC(=O)N2C[C@H]3C[C@H]4[C@](C2)(CN(Cc2cccnc2)S4(=O)=O)O3)cc1`, for which the inhibition was 1.25% (inactive).
`Cc1nn(-c2ccccc2)c(C)c1S(=O)(=O)N1CCN(c2ccccn2)CC1`: the inhibition is -7.5% (inactive).
Take `COc1ccccc1Nc1ncnc2oc(C)c(C)c12`: the inhibition is -18.5% (inactive).
`COc1ccccc1NC(=O)N1CCN(Cc2nc3ccccc3o2)CC1`: the inhibition was -5.25% (inactive).
The same measure for `Cn1c(CCNC(=O)c2ccc(C(C)(C)C)cc2)nc2cccnc21`: -229% (inactive); for `Cc1cc(C(F)(F)F)n2nc(C3CCN(C(=O)c4cc5ccccc5s4)C3)cc2n1` (centres undefined): 17.6% (inactive).
On to `Cc1nc(-c2cccc(S(=O)(=O)NCc3ccc(Cl)cc3)c2)no1`, for which the inhibition was 15.5% (inactive).
Take `O=C(c1ccc(N2CCCC2)nn1)N1CCN(c2ccccn2)CC1`: the inhibition was 2.13% (inactive).
For `COc1ccc(CC(=O)Nc2ccc3c(c2)CN(C(=O)c2ccco2)CC3)cc1`, the inhibition was 23.1% (inactive).
For `COCCN1C(=O)CCc2cc(NS(=O)(=O)c3cc(C)cc(C)c3)ccc21`, the inhibition is -19.5% (inactive).
On to `COc1ccc(N(Cc2cc(=O)[nH]c3ccccc23)C(=O)c2ccc(Cl)cc2)cc1`, for which the inhibition is 9.24% (inactive).
Consider `O=C(c1ccc[nH]1)N1CCCn2c(nc(Cn3ccnc3)cc2=O)C1`, for which the inhibition is 12.3% (inactive).
`COc1ccc(CCNC(=O)CSc2cn(CCNC(=O)c3ccccc3C)c3ccccc23)cc1OC`: the inhibition is 13.1% (inactive).
Turning to `COc1ccc(-c2nc(-c3nnn(Cc4cccc(F)c4)c3C)no2)cc1`, the inhibition was 19.7% (inactive).
In the case of `COc1ccc(CNC(=O)c2cccc3cccnc23)cc1`, the inhibition is 4.72% (inactive).
Take `O=C(CCN1C(=O)c2cccnc2Sc2ccccc21)Nc1cc(F)ccc1F`: the inhibition was 11% (inactive).
Consider `CC(=O)c1ccc(Cc2ncc(C(F)(F)F)cc2Cl)s1`, for which the inhibition was 61% (active).
For the compound `COc1cccc(C(=O)N2CCCC2c2nc(-c3ccccc3)no2)c1` (centres undefined), the inhibition is 1.43% (inactive).
For the compound `COc1ccc(-c2[nH]c3ccccc3c2SCCNC(=O)c2ccc(S(=O)(=O)N3CCOCC3)cc2)cc1`, the inhibition is 32.8% (active).
With `O=C(Cn1cnc2ccccc21)N1CCCc2ccccc21`, the inhibition is 15.3% (inactive).
`COc1ccc(N(CC(=O)N2CCc3ccccc32)S(=O)(=O)c2ccccc2)cc1`: the inhibition was -2% (inactive).
On to `CNc1nc2c(c(=O)n1C)CN(C(=O)Nc1ccccc1Oc1ccccc1)CC2`, for which the inhibition was 14.2% (inactive).
For `O=C(/C=C/c1ccc(Cl)cc1)Nc1ccc2c(c1)OCCO2`, the inhibition was 35.4% (active).
Turning to `Cn1c(N2CCN(C(=O)c3cccc(Cl)c3)CC2)cc(=O)n(C)c1=O`, the inhibition was -5.96% (inactive).
Regarding `CCc1cc(=O)oc2cc(C)cc(OCC(=O)N3CCC4(O)CCCCC4C3)c12` (centres undefined), the inhibition was -0.0724% (inactive).
Take `CCCCOc1ccc(C(=O)Nc2ccc3c(c2)CCC(=O)N3CCC)cc1`: the inhibition is 84.6% (active).
The same measure for `CCOc1ccccc1C1c2[nH]c3ccccc3c2C[C@H]2C(=O)N(CCCc3ccccc3)CC(=O)N12` (some centres undefined): -32.1% (inactive).
Turning to `Cc1ccc(-c2ncc(C(=O)Nc3ccccc3C)c(-c3ccncc3)n2)cc1`, the inhibition was -83.7% (inactive).
As to `O=C1C(O)=C(c2ccc(O)c(O)c2)C(=O)C(O)=C1c1ccccc1`, the inhibition is 66.9% (active).
For `O=C(NCC(c1cccnc1)N1CCc2ccccc2C1)c1cccc(F)c1` (centres undefined), the inhibition is -8.37% (inactive).
The same measure for `N#CC1=C(N)Oc2nc[nH]c(=O)c2C1c1cccc(F)c1` (centres undefined): -2.3% (inactive); for `O=C(COc1ccc2ccccc2c1)NCc1nnnn1-c1ccc(Cl)cc1`: 30.4% (active); for `COc1ccccc1C(=O)Nc1cccc(Oc2ccccc2)c1`: 19.6% (inactive).
As for `O=C(NCc1noc(-c2ccccc2)n1)C1CCCC1`, the figure is -13.9% (inactive); as for `CN(C)CCCNC(=O)/C=C/c1ccc(OCc2c(F)cccc2Cl)cc1`, 34.5% (active); as for `CC(C)=CCc1cc(O)ccc1O`, -0.0939% (inactive).
Consider `CCOC(=O)c1ccc(NC(=O)CSc2nnc(CNC(=O)c3ccc(OC)cc3)n2C)cc1`, for which the inhibition was -5.59% (inactive).
Turning to `NCCCC(=O)N1CCC2(CC1)C(=O)NCN2C(=O)Cc1ccccc1`, the inhibition was -0.0141% (inactive).
Consider `CC(Nc1nc2ccccc2nc1NS(=O)(=O)c1cc(Cl)ccc1Cl)c1ccccc1` (centres undefined), for which the inhibition was -235% (inactive).
In the case of `CC1CCN(c2nc(F)c3c(c2F)S(=O)(=O)CCN3Cc2cccnc2)CC1`, the inhibition is -20.5% (inactive).
As to `NS(=O)(=O)c1ccc(CNc2nc(CN3CCCCC3)nc3sc4c(c23)CCC4)cc1`, the inhibition is -16.9% (inactive).
Consider `CCC(=O)Nc1ccccc1SCC(=O)N1c2ccccc2CC1C` (centres undefined), for which the inhibition is 10.9% (inactive).
For `CC1CCc2c(cnc3c(C(=O)NCc4cccnc4)cnn23)C1` (centres undefined), the inhibition is -1.11% (inactive).
As for `CCc1nc2ccc(C(=O)Nc3nc(-c4ccc5c(c4)CCN5C(=O)c4ccc(C)cc4)c(C)s3)cc2nc1CC`, the inhibition is -7.6% (inactive).
In the case of `Cc1nc2ccccc2n1CCNC(=O)c1ccccc1Cl`, the inhibition is -3.71% (inactive).
The same measure for `COc1cccc(C2C(C(=O)Nc3ccccc3C)=C(C)Nc3ncnn32)c1OCc1ccccc1` (centres undefined): 2.46% (inactive).
As to `O=C(Cn1cnc2c(sc3ccccc32)c1=O)Nc1ccc2c(c1)OCCO2`, the inhibition is 38.1% (active).
The same measure for `CC(=O)N1CCc2cc(S(=O)(=O)NCC(=O)NCc3ccc4c(c3)OCO4)ccc21`: -1.7% (inactive); for `COc1ccc(CCNC(=O)c2ccccc2OCc2ccc(F)cc2)cc1`: 10.8% (inactive).
For `O=S(=O)(Nc1ccc(Cc2ccncc2)cc1)c1ccc2c(c1)OCCO2`, the inhibition was 9.83% (inactive).
For `Cc1nc(C2CCCN(C(=O)c3cccnc3N)C2)nc2c1CC(=O)N2Cc1ccccc1` (centres undefined), the inhibition is -6.04% (inactive).
Take `CC(C)Cc1cc(-c2nn3c(-c4ccccc4Cl)nnc3s2)n[nH]1`: the inhibition is 30.4% (active).
In the case of `COc1ccc(CNC(=O)c2[nH]nc3c2CCc2ccccc2-3)cc1`, the inhibition was 30.6% (active).
Regarding `Cc1ccccc1NC(=O)Cc1csc2nc(-c3ccc(F)cc3)cn12`, the inhibition was 37.7% (active).
`CC(C)CN1[C@H]2CCN(C(=O)c3cnccn3)CC[C@@H]2Oc2ccccc2S1(=O)=O`: the inhibition was -3.97% (inactive).
Consider `CC(C)(C)C(=O)Nc1ccc(C(=O)Nc2ccc(O)cc2C(=O)O)cc1`, for which the inhibition was 13.9% (inactive).
As for `CNc1cccc(C2CN(C(=O)c3cnn4cccnc34)CCO2)n1` (centres undefined), the inhibition was -3.02% (inactive).
With `O=c1[nH]oc(O)c1-c1ncc(C(F)(F)F)cc1Cl`, the inhibition is 8.59% (inactive).
With `CC1CCCCN1Cc1nc2c([nH]1)c(=O)n(C)c(=O)n2C` (centres undefined), the inhibition was -0.186% (inactive).
As for `CCOc1cccc(C(=O)N2CCC(c3nc4ccccc4o3)CC2)c1`, the figure is -7.65% (inactive); as for `Cc1c(Cl)cccc1NC(=O)C[n+]1cc(-c2ccc(Cl)cc2)n2c1CCC2`, 10.7% (inactive).
On to `O=S(=O)(c1ccc(Cl)cc1)N1CCc2nc[nH]c2C1`, for which the inhibition was -11.8% (inactive).
Regarding `O=C(Cc1ccc(F)cc1)Nc1ccccc1Cc1ccccc1`, the inhibition is 11.8% (inactive).
As to `CC(C)c1ccc(OCC(=O)NCc2nnnn2-c2ccc(Cl)cc2)cc1`, the inhibition is 20.1% (inactive).
As to `Cn1cc(CCNC(=O)c2cc3ccccc3[nH]2)c2cccnc21`, the inhibition is 63.9% (active).
As for `O=C(CCc1nnc2n(Cc3ccc(Cl)cc3)c(=O)c3ccccc3n12)NCCN1CCOCC1`, the inhibition was -1.7% (inactive).
`Cc1ccc(S(=O)(=O)NCC(c2ccc3c(c2)CCN3C)N2CCCC2)c(C)c1` (centres undefined): the inhibition is -0.036% (inactive).
With `c1ccc(-c2ccc(NCc3ccc4c(c3)OCO4)nn2)cc1`, the inhibition was 61.2% (active).
As for `CC1=C(C(=O)Nc2ccc(C)cc2C)C(c2cccs2)n2c(nc3ccccc32)N1` (centres undefined), the figure is 6.45% (inactive).
